According to PubChem BioAssay AID504895 (National Center for Advancing Translational Sciences (NCATS), 2011):
Inconclusive results are not listed. Calls follow the shape of the dose curve; as a rule, active = well fitted curve in the direction sought with a large enough effect; inconclusive = small, poorly fitted or top-dose-only effect, or another doubt; inactive = no such curve, though single readings can be large or run the other way.

Molecular target: Protein phosphatase EYA2 (Homo sapiens) (UniProt O00167)
Sequence (O00167 whole entry, looked up): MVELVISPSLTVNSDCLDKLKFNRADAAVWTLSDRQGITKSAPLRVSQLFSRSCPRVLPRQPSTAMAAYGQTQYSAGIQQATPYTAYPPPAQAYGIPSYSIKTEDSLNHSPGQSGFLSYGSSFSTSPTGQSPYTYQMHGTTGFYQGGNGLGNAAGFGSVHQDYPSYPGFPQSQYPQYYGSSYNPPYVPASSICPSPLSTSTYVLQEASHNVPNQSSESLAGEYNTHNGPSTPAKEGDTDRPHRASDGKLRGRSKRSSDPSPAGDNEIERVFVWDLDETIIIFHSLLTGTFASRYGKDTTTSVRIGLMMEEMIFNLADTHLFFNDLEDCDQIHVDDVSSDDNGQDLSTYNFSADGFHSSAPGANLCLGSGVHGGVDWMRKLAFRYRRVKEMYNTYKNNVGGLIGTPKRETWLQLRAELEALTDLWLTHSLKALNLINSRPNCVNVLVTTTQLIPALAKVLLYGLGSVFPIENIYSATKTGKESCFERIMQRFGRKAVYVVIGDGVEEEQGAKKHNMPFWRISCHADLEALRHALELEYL
Assay: Inhibitors of Eya2ED: Hit Confirmation in Primary Screen
Details: Recombinant Eya2ED, OMFP fluorescence phosphatase assay; series mostly up to 76.9 µM; activity change, negative = inhibition: at the top concentration
From the text: The Eya proteins (Eya1-4) were originally identified as essential co-activators of the Six1 transcription factor. […] Knockdown of Six1 decreases cancer cell proliferation and metastases in several different cancer models. […] A fluorescence-based HTS assay has been perfomed against the Molecular Libraries Small Molecule Repository (MLSMR) and has the AID 488837 in this database. After completion of the primary screen, hits were re-ordered and tested again in the primary screen in a 12 point titration. NIH Chemical Genomics Center [NCGC] NIH Molecular Libraries Probe Centers Network [MLPCN] MLPCN Grant: DA030559-01 Assay Submitter (PI): Rui Zhao, University of Colorado, Denver
The Eya2 enzyme was kindly provided by the laboratory of Dr. Rui Zhao. The 3-O-methyl-fluorescein phosphate (OMFP) substrate and all buffer reagents were purchased from Sigma Aldrich. qHTS Assay Setup: 1. Buffer- 50 mM HEPES pH 7.5, 50 mM NaCl, 5 uM MgCl2, 0.05% BSA, 1 mM DTT. 2. OMFP Stock- 10 mM solution prepared in 100% DMSO and stored in single use aliquots at -20C. Assay Procedure- 1. Dispense 1.5 ul per well of Eya2 at 0.2 uM in black medium binding 1536 well Greiner plate 2. Transfer 23 nl of compound and control compound (EGTA) to plate 3. Incubate at ambient for 10 minutes 4. Dispense 1.5 ul per well of OMFP at 50 uM 5. Incubate at ambient for 10 minutes 6. Read on ViewLux using Excitation = 485 nm, Emission = 525 nm

Activity change, negative = inhibition, inactive:
CC(NC(=O)COC(=O)C1CC1C)c1cccc(Cl)c1 (stereo not given) -16%, O=C(C1CCC(=O)N(C2CCCC2)C1)N1CCC(Oc2cccc(F)c2)CC1 (stereo not given) 9%, COc1ccc(CCNC(=O)CCSc2nc(-c3ccco3)cc(C(F)(F)F)n2)cc1OC -7.04%, O=C(C1CCCN(Cc2ccccc2F)C1)N1CCc2ccccc2C1 (stereo not given) 3.27%, Cc1ccc(NC(=O)CC2C(=O)NC3CCCCC3N2C(=O)c2ccc(F)cc2)cc1C (stereo not given) -1.78%, COc1ccc(CC(=O)Nc2cccnc2)cc1 -22.4%, O=C(CC1(CC(=O)N2CCOCC2)CCCC1)Nc1ccccc1 12.2%, O=C(CC(c1ccccc1)c1ccccc1)Nc1ccc(Cl)cn1 -4.3%, Cc1onc(-c2ccccc2Cl)c1C(=O)OCC(=O)N1CCC(C)CC1 -4.81%, CCCOc1ccc(S(=O)(=O)N2CCN(C)CC2)c2ccccc12 -5.34%, O=C(COc1cccc(C(F)(F)F)c1)NCC(c1ccco1)N1CCCC1 (stereo not given) -8.36%, O=C(Cc1ccccc1F)NC1CCCN(Cc2ccc(Cl)cc2)C1 (stereo not given) -14.9%, Cc1cc(C)c(S(=O)(=O)N2CCCCC2CCNC(=O)C(=O)NCCN2CCOCC2)c(C)c1 (stereo not given) -17%, Cc1cc(C(=O)N/N=C/C=C/c2ccc3c(c2)OCO3)n[nH]1 -25.5%, O=C(NCCC1CCCCN1S(=O)(=O)c1ccccc1)C(=O)NCc1ccccn1 (stereo not given) -0.504%, COc1ccc2c(c1)[C@H]1[C@H](CO2)[C@H](c2ccccc2)[C@]2(C)C(=O)Nc3ccc(F)cc3C(=O)N12 -16.7%, COc1cc(C(=O)Nc2ccc(NC(=O)c3ccccc3Cl)nc2)cc(OC)c1OC 24.2%, Cc1cc(/C=C2\SC(=S)NC2=O)cc(C)c1O 0.396%, COc1ccccc1OCCCCOc1ccccc1F -3.36%, O=C(COC(=O)c1cc(S(=O)(=O)N2CCCC2)ccc1O)Nc1ccccc1Br -5.64%, COC(=O)C(NNc1ccccc1)(NC(=O)c1cccc(F)c1)C(F)(F)F (stereo not given) 1.48%, CC(=O)c1c(C)[nH]c(C(=O)NNC(=O)c2ccc(Br)cc2)c1C -4.21%, C=CCC1(C#N)C(=S)NC(C)=C(C(=O)OCC)C1c1ccccc1 (stereo not given) -35.1%, Cn1cccc1C(=O)Nc1ccc(Cl)c(S(=O)(=O)N2CCCCC2)c1 -22.9%, Cc1ccc(Nc2nc(N)nc(CSc3ncccn3)n2)cc1 -25.5%, COc1ccc(C(=O)NCCSCc2ccccc2C)cc1 -14.1%, COC(=O)C1OC(OC2CC[C@]3(C)C(CC[C@@]4(C)[C@@H]3CC=C3[C@@H]5CC(C)(C)CC[C@]5(C(=O)OC5OC(CO)C(O)C(O)C5O)CC[C@]34C)C2(C)C)C(O)C(O)C1O[C@H]1OCC(O)C(O)C1O (stereo not given in full) -25.9%, Cn1c(CNC(=O)c2ccc(Cl)cc2)nnc1SCC(=O)NC1=NCCS1 -10.6%, COc1ccc(NC(=O)CSc2nc3[nH]c(=O)[nH]c(=O)c3s2)cc1OC 16%, CC(C)CN1C(=O)c2ccc(NC(=O)c3ccccc3F)cc2C1=O -10.4%, CCOc1ccc(S(=O)(=O)N2CCN(C(=O)c3sccc3C)CC2)cc1 -6.23%, Cc1ccc2c(c1)CCCN2C(=O)c1cccs1 -5.45%, O=C(NCCc1ccc(Cl)cc1)C1CCN(C(=O)N2CCOc3ccccc32)CC1 -4.76%, CCOc1ccc(S(=O)(=O)NC(C)C(=O)NCc2ccncc2)cc1 (stereo not given) -21.8%, Cc1ccc(S(=O)(=O)NNC(=S)NCCc2ccccc2)cc1 -8.51%, COc1ccc(CCc2nc(C)ccc2O)cc1 -2.2%, Cc1cc(C(N)=O)nn1-c1c(Cl)cc(Cl)cc1Cl -17%, Cc1nn(-c2nc(-c3ccco3)cc(C(F)(F)F)n2)c(C)c1Cl -6.37%, COc1cc2c(cc1OC)C(c1c(Cl)cccc1Cl)NC(=O)C2 (stereo not given) -5.08%, CO/N=C(\N)c1nonc1N 14.5%
